Drawing on PubChem BioAssay (NCI), this text covers growth for 18 compounds.

Some test systems named below: T-47D breast; BT-549 breast; MDA-MB-435 melanoma; SW-620 colon; MCF7 breast; HCT-116 colon; HCC-2998 colon; KM12 colon.
Test in all cases: NCI-60 one-dose screen, 48 h (100 = growth as untreated, 0 = no growth, -100 = all killed)
Common to all, as to settings: 10 µM unless noted

Each structure is given as a SMILES string. This is part of a sample that, as a whole, favours compounds with a hit. Of some 83,000 tested, about 20% had one in any assay.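 Compound tested at a single concentration for 48 hours in 96-well plates; a percent growth value below 10 was scored as active.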 Values without a mark were called inactive. Active and inactive are the calls of the source.

Consider `Cc1cnc(C(=O)Nc2nc3ccc(S(=O)(=O)Nc4ccc(C5(C(F)(F)F)CC5)cc4)cc3[nH]2)cn1`, for which the growth in the test on T-47D breast was 21.6%; in the test on BT-549 breast, 40.6%; in the test with MDA-MB-435 melanoma it was -77.5% (active); in the test with SW-620 colon, 15%; in the test on MCF7 breast it was 17.4%; with HCT-116 colon, 19.5%. The values for the growth in the test with HCC-2998 colon and in the test with KM12 colon were 42.4% and 16%, respectively.

Consider `O=C(Nc1ccc(F)cc1)Nc1ccc(NC(=O)c2cc(Cl)nc3ccccc23)cc1`, for which the growth in the test with T-47D breast is 42.9%; in the test on BT-549 breast, 37.2%; in the test with MDA-MB-435 melanoma it was 73.8%; in the test with SW-620 colon, 65%; in the test on MCF7 breast, 69%; with HCT-116 colon it was 56.9%. In addition, the results for the growth in the test on HCC-2998 colon and in the test with KM12 colon were 51% and 58.5%, respectively.

For `CCCOC(=O)N[C@H]1CCc2cc(OC)c(OC)c(OC)c2-c2ccc(SC)c(=O)cc21`, the growth in the test on T-47D breast is 39.3%; in the test on BT-549 breast it was 10.2%; in the test with MDA-MB-435 melanoma, -40.4% (active); in the test on SW-620 colon it was 18.4%; with MCF7 breast it was 15.6%; in the test with HCT-116 colon, 7.65% (active). Further, the growth was 23% in the test with HCC-2998 colon and -11.3% (active) with KM12 colon.

Take `O=C(CCN1CCCC1)Nc1ccc2c(NCCc3ccccc3)c3ccccc3nc2c1`: the growth is 1.89% (active) with T-47D breast; -15.3% (active) with BT-549 breast; -92.1% (active) in the test with MDA-MB-435 melanoma; -44.9% (active) in the test with SW-620 colon; -19.4% (active) in the test on MCF7 breast; -38.2% (active) in the test with HCT-116 colon. The growth in the test on HCC-2998 colon was -56.8% (active); in the test with KM12 colon, -15.6% (active).

Regarding `C=C1C(=O)O[C@H]2[C@H]1CC/C(CNC(=O)CCc1ccc(OC)cc1)=C\CC[C@@]1(C)O[C@@H]21`, the growth in the test on T-47D breast was 40.8%; in the test on BT-549 breast, 43.1%; in the test with MDA-MB-435 melanoma, 14.3%; in the test on SW-620 colon, 19%; with MCF7 breast it was 33.5%; in the test with HCT-116 colon, 19.8%. Moreover, the growth with HCC-2998 colon was 97.5%; in the test on KM12 colon it was 97.4%.

With `COc1cccc(/C=N/NC(=O)c2cnn3c2NC(c2ccccc2)C3)c1Oc1ccccc1` (centres undefined), the growth in the test on T-47D breast is 79.8%; in the test on BT-549 breast, 65.7%; in the test with MDA-MB-435 melanoma, 1.99% (active); in the test on SW-620 colon, 65.6%; in the test on MCF7 breast, 47.7%; with HCT-116 colon, 55.6%. Moreover, the growth in the test with HCC-2998 colon was 91%; in the test on KM12 colon it was 51.8%.

For `C=CC(=O)N[C@@H](/C=C/C(=O)OCC)Cc1ccc(-c2cc(Cl)cc(Cl)c2)cc1`, the growth in the test with T-47D breast was -4.93% (active); with BT-549 breast, 4.23% (active); with MDA-MB-435 melanoma, 1.71% (active); in the test on SW-620 colon, 11.7%; in the test on MCF7 breast it was 4.06% (active); in the test with HCT-116 colon it was 11.1%. For the same compound, the growth in the test on HCC-2998 colon is 41.6%; in the test on KM12 colon, 24.2%.

Consider `CCCCCCOc1ccc(/C=N/Nc2cc(C)nc3ccc(Cl)cc23)cc1`, for which the growth in the test on T-47D breast was 34.5%; in the test with BT-549 breast, 109%; with MDA-MB-435 melanoma it was -75.9% (active); in the test on SW-620 colon, -83.3% (active); in the test on MCF7 breast, -66.6% (active); in the test with HCT-116 colon it was -58.9% (active). The values for the growth with HCC-2998 colon and in the test with KM12 colon were -81.9% (active) and -68.2% (active), respectively.

Regarding `CCCCC/C=C/C(C)=C/C1CC(C)C/C=C/CCC(O)C(OC(N)=O)CCC(C)CC(O)C(C)C(=O)O1` (centres undefined), the growth is 91.6% in the test with T-47D breast; 120% with BT-549 breast; 50.6% in the test on MDA-MB-435 melanoma; 103% with SW-620 colon; 86.5% in the test on MCF7 breast; 94.1% in the test with HCT-116 colon. Further, the values for the growth with HCC-2998 colon and in the test with KM12 colon were 52.3% and 102%, respectively.

With `CN1[C@@H]2CC[C@H]1/C(=C\c1ccccc1)C(=O)/C2=C/c1ccccc1`, the growth is 56% with T-47D breast; 35% in the test with BT-549 breast; 25% in the test with MDA-MB-435 melanoma; 28.8% in the test on SW-620 colon; 20.4% with MCF7 breast; 11.9% with HCT-116 colon. Besides, the growth in the test on HCC-2998 colon is 63.3%; in the test with KM12 colon, 20.7%.

Take `COc1ccc2[nH]c(O)c(/C=c3/cc4c(c(-c5ccc(F)cc5)n3)=Nc3ccccc3-4)c2c1`: the growth in the test with T-47D breast is 73.6%; with BT-549 breast it was 98.9%; with MDA-MB-435 melanoma, 34.4%; in the test with SW-620 colon it was 27.5%; in the test with MCF7 breast, 26.8%; in the test with HCT-116 colon, 27.9%. Further, the growth in the test with HCC-2998 colon is 72.8%; in the test on KM12 colon, 43.7%.

With `C=C1C(=O)O[C@H]2[C@H]1CC/C(COC(=O)NCc1c[nH]c3ccc(Br)cc13)=C\CC[C@@]1(C)O[C@@H]21`, the growth with T-47D breast is -68% (active); in the test on BT-549 breast, -52.3% (active); with MDA-MB-435 melanoma, -56.5% (active); in the test with SW-620 colon, -71.3% (active); with MCF7 breast, 16.6%; in the test with HCT-116 colon, -83.1% (active). Also, the figures for the growth with HCC-2998 colon and in the test with KM12 colon were 53.3% and 19.5%, respectively.

Turning to `CCCCCC(=O)Oc1ccc(/C(=C(\C)c2ccccc2)c2ccc(OCCN3CCCCC3)cc2)cc1`, the growth with T-47D breast was 37.3%; with BT-549 breast it was 78.4%; in the test with MDA-MB-435 melanoma, 85.9%; in the test with SW-620 colon it was 87.9%; with MCF7 breast it was 27.7%; in the test with HCT-116 colon, 56.6%. Besides, the results for the growth in the test on HCC-2998 colon and with KM12 colon were 79.1% and 71.6%, respectively.

As to `Cc1cc2nc3c4cccc(O)c4n(CCN(C)C)c3nc2cc1C`, the growth in the test with T-47D breast was 64.3%; in the test on BT-549 breast it was 77.4%; in the test with MDA-MB-435 melanoma, 45.4%; with SW-620 colon, 20.6%; in the test with MCF7 breast it was 23.5%; in the test with HCT-116 colon, 22%. Also, the growth in the test with HCC-2998 colon is 24.5%; with KM12 colon it was 37.7%.

`COc1ccc(-c2cnc3c(-c4cccc5ncccc45)cnn3c2)cc1`: the growth with T-47D breast was 45.7%; with BT-549 breast, 37.1%; with MDA-MB-435 melanoma, 58%; in the test on SW-620 colon, 73.8%; with MCF7 breast it was 72.2%; with HCT-116 colon, 11.9%. The results for the growth in the test on HCC-2998 colon and in the test with KM12 colon were 90.7% and 69.3%, respectively.

For the compound `Cn1ccnc1C(=O)/C=C/c1ccc(CC(=O)NC2CCCCC2)cc1`, the growth is 47.9% in the test with T-47D breast; 54.1% in the test on BT-549 breast; 54.1% in the test on MDA-MB-435 melanoma; 23.1% in the test on SW-620 colon; 44.3% in the test on MCF7 breast; 21.5% in the test on HCT-116 colon. For the same compound, the growth with HCC-2998 colon is 100%; with KM12 colon it was 28.9%.

Turning to `O=C1Nc2cc(-c3cccc(O)c3)ccc2/C1=C/c1ccc[nH]1`, the growth with T-47D breast was -0.905% (active); with BT-549 breast, 0.113% (active); in the test on MDA-MB-435 melanoma, 5.05% (active); in the test on SW-620 colon, 18.9%; in the test with MCF7 breast it was 10.5%; in the test with HCT-116 colon it was 11.6%. The growth with HCC-2998 colon was 14.8%; in the test on KM12 colon, 0.211% (active).

On to `O=C1c2ccccc2CCC12OC2c1cn(-c2ccccc2)nc1-c1ccc(Cl)cc1` (centres undefined), for which the growth in the test on T-47D breast was 93.1%; in the test on BT-549 breast, 126%; in the test with MDA-MB-435 melanoma it was 100%; with SW-620 colon, 95.6%; with MCF7 breast, 87.7%; in the test on HCT-116 colon, 47.4%. Also, the growth in the test with HCC-2998 colon was 108%; in the test with KM12 colon it was 97.9%.
